# Data reported in PubChem BioAssay (Tox21).
# “And” between values parts separate entries of the source, which are not always exact repeats. Equal entries are not always repeated. Inconclusive results are not listed. A number with no mark means an inactive call. The source made the active and inactive calls. The call rests on the fitted dose curve; in most records, active means well fitted curve in the direction sought with a large enough effect in the repeat runs; inconclusive means weak or mixed curves; inactive means no such curve, though single readings can be large; an effect the other way counts as inactive or inconclusive.
# Experiment: qHTS RealTime-Glo MT Cell Viability Assay in HEK293 cells - 40 hour (AID 1224874); further: nearly all actives have a fitted effect of over 50% in size
# Conditions: RealTime-Glo luminescence; max response: stronger effect = lower value
# Procedure, shortened: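 Measured as luminescence from the same continuously cultured HEK293 wells at successive time points (0, 8, 16, 24, 32, 40 h) after compound addition. Reagent present from seeding; dosing at 5 h; incubation 37 C.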
# On the % scale 0 is the no-effect control and ±100 the full control effect; potency means the concentration at half of the fitted maximal effect.
Compound,Potency,max response [%]
CCC(OC(C)=O)C(CC(C)NC)(c1ccccc1)c1ccccc1 (centres undefined),49.4 µM (active),–
c1ccc2nc(N3CCNCC3)ccc2c1,–,-17.1
Cc1c([N+](=O)[O-])c(C)c([N+](=O)[O-])c(C(C)(C)C)c1[N+](=O)[O-],–,-20
Nc1ccccc1-c1ccccc1,–,-12.7
CCCCn1cc[n+](C)c1 (tested in a mixture with another compound),–,0.0469
CCC(C)c1cccc(C(C)CC)c1O (centres undefined),–,-7.36
FC(F)C(F)(F)OCC(Cn1cncn1)c1ccc(Cl)cc1Cl (centres undefined),21.7 µM (active),–
CC(C)[C@@H](Nc1ccc(C(F)(F)F)cc1Cl)C(=O)OC(C#N)c1cccc(Oc2ccccc2)c1 (some centres undefined),–,-6.7
CC(C)N(C(=O)CCl)c1ccccc1,49 µM (active) and 38.9 µM (active),–
O=C(N[C@@H]1N=C(c2ccccc2F)c2cccc3c2N(CC3)C1=O)c1cc2ccccc2[nH]1,–,-2.71
CCOP(=O)(Sc1ccccc1)Sc1ccccc1,–,-12.3
CCN1CCC2(CC1)COc1cc3c(cc12)N(C(=O)c1ccc(-c2ccc(-c4nnc(C)o4)cc2C)cc1)CC3,11.3 µM (active),–
CCCCON=O,–,4.44
ClC1=C(Cl)[C@]2(Cl)[C@H]3[C@H]([C@@H]4C=C[C@H]3C4)[C@@]1(Cl)C2(Cl)Cl,48.9 µM (active) and 43.6 µM (active),–
C=CCBr,–,0.528
CC(=O)[O-].CC(=O)[O-].CC(=O)[O-].[Sb+3],–,11.6

Compound,Potency,max response [%]
O=S(=O)(O)F,–,6.96
[O-][Cl+3]([O-])([O-])O,–,7.85
CC(Cc1ccc2c(c1)OCO2)NO (centres undefined),–,0.458
Cc1cccc(Cc2cnc[nH]2)c1C,–,-0.68
COC(=O)c1ccccc1S(=O)(=O)NC(=O)Nc1nc(C)nc(OC)n1,–,0.753
COc1ccc2c3c1O[C@H]1[C@H](O)CC[C@H]4[C@@H](C2)N(C)CC[C@@]341,–,-1.3
CN1[C@@H]2CC[C@H]1CC(O)C2 (some centres undefined),–,15.4
CSC(C)(C)/C=N/O,–,2.63
CNC(=O)CSP(=O)(OC)OC,–,5.27
CC(=O)O.CC(=O)O.CC(=O)O.CC(=O)O.CC(=O)O.CC(=O)O.CC(=O)O.O.O.[Cr].[Cr].[Cr],–,2.64
CC(=O)C(Cl)C(=O)N(C)C (centres undefined),–,3.79
COP(=O)(OC)O/C(=C\Cl)c1cc(Cl)c(Cl)cc1Cl,–,0.507
O=[N+]([O-])c1ccccc1-c1ccccc1,–,4.62
CC(=O)[O-].CC(=O)[O-].CC(=O)[O-].[Cr+3],–,-0.681
COP(=S)(OC)Oc1ccc([N+](=O)[O-])c(C)c1,–,-0.352
O=S1OCC2C(CO1)C1(Cl)C(Cl)=C(Cl)C2(Cl)C1(Cl)Cl (centres undefined),21.9 µM (active) and 38.9 µM (active),–

# Experiment: A CellTox Green Cytotoxicity Assay to monitor cytotoxicity in HEK293 cells - 24 hour (AID 1224875); further: nearly all actives have a fitted effect of over 45% in size
# Conditions: CellTox Green fluorescence; series mostly up to 76.8 µM; activity change: at the top concentration
# Procedure, shortened: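 Homogeneous no-lysis format: HEK293 cell suspension mixed with CellTox Green reagent, seeded, incubated 5 h at 37 C/5% CO2, then dosed by pintool with compound in DMSO.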
Compound,activity change,Potency
c1ccc2nc(N3CCNCC3)ccc2c1,"-1.93% [at 35.3 µM, stronger effect = higher value]",–
Cc1c([N+](=O)[O-])c(C)c([N+](=O)[O-])c(C(C)(C)C)c1[N+](=O)[O-],12.2%,–
CCCCn1cc[n+](C)c1 (tested in a mixture with another compound),-4.76%,–
CCC(C)c1cccc(C(C)CC)c1O (centres undefined),–,38.9 µM (active)
FC(F)C(F)(F)OCC(Cn1cncn1)c1ccc(Cl)cc1Cl (centres undefined),24.1%,–
CC(C)[C@@H](Nc1ccc(C(F)(F)F)cc1Cl)C(=O)OC(C#N)c1cccc(Oc2ccccc2)c1 (some centres undefined),-4.6%,–
Nc1ccc(N=Nc2ccccc2)cc1,-7%,–
CC(C)N(C(=O)CCl)c1ccccc1,–,inactive
O=C(N[C@@H]1N=C(c2ccccc2F)c2cccc3c2N(CC3)C1=O)c1cc2ccccc2[nH]1,–,5.35 µM (active)
CCO/N=C(\CC)C1=C(O)CC(c2c(C)cc(C)cc2C)CC1=O (centres undefined),-0.633%,–
CCOP(=O)(Sc1ccccc1)Sc1ccccc1,-0.747%,–
CCN1CCC2(CC1)COc1cc3c(cc12)N(C(=O)c1ccc(-c2ccc(-c4nnc(C)o4)cc2C)cc1)CC3,–,50.7 µM (active)
CCCCON=O,-0.291%,–
ClC1=C(Cl)[C@]2(Cl)[C@H]3[C@H]([C@@H]4C=C[C@H]3C4)[C@@]1(Cl)C2(Cl)Cl,–,48.9 µM (active) and 49 µM (active)
C=CCBr,-8.92%,–
CC(=O)[O-].CC(=O)[O-].CC(=O)[O-].[Sb+3],"1.85% [at 2.72 µM, stronger effect = higher value]",–

Compound,activity change,Potency
O=S(=O)(O)F,5.99%,–
[O-][Cl+3]([O-])([O-])O,-5.73%,–
CC(Cc1ccc2c(c1)OCO2)NO (centres undefined),4.3%,–
Cc1cccc(Cc2cnc[nH]2)c1C,"-38% [at 35.3 µM, stronger effect = higher value]",–
COC(=O)c1ccccc1S(=O)(=O)NC(=O)Nc1nc(C)nc(OC)n1,13.3%,–
CC(C)(C)c1ccc(OP(=O)(Oc2ccccc2)Oc2ccccc2)cc1,-12.2%,–
COc1ccc2c3c1O[C@H]1[C@H](O)CC[C@H]4[C@@H](C2)N(C)CC[C@@]341,-5.94%,–
CSC(C)(C)/C=N/O,-6.67%,–
CNC(=O)CSP(=O)(OC)OC,-12%,–
CN,10.1%,–
CC(=O)C(Cl)C(=O)N(C)C (centres undefined),29.8%,–
COP(=O)(OC)O/C(=C\Cl)c1cc(Cl)c(Cl)cc1Cl,13.3%,–
O=[N+]([O-])c1ccccc1-c1ccccc1,-0.165%,–
CC(=O)[O-].CC(=O)[O-].CC(=O)[O-].[Cr+3],-1.16%,–
COP(=S)(OC)Oc1ccc([N+](=O)[O-])c(C)c1,8.89%,–
O=S1OCC2C(CO1)C1(Cl)C(Cl)=C(Cl)C2(Cl)C1(Cl)Cl (centres undefined),–,55 µM (active) and 54.9 µM (active)
